# Measured values reported in PubChem BioAssay.
# Values joined by “and” are separate entries in the source; they are usually repeats but may differ in a detail not shown here. Equal entries are not always repeated. Active and inactive are the calls of the source.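 How the source made its calls, unless noted: active means inhibition at or above 50% relative to wild type and mutant plate controls; inactive means inhibition below 50%.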
# Experiments:
# [1] = inhibitors of TNFa-induced NFkB p65 translocation, primary screen, imaging, HUVEC, MLSMR starter and 10KST1 sets (AID 438;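 active means inhibition above 20% together with a positive visual image hit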;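 further: compound added about 3h40 before a 20 min TNFalpha stimulation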;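 on inhibition: signal is the nuclear over cytoplasmic p65 intensity ratio per well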); conditions: HUVEC TNFa-induced p65 nuclear translocation; cell count: measured here: nuclei count (cytotoxicity indicator), at 2.08 µM; inhibition: at 2 µM, stronger effect = higher value, 0% TNFa-plus-vehicle, 100% no-TNFa wells
# [2] = reduction of polyQ htt aggregates in cells – imaging, exon1htt(103Q)mCFP cells, high-content imaging, primary screen (AID 483;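 active means visual image review flags a hit and inhibition of aggregation exceeds 20%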;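 further: compound exposure lasted 3 days before fixation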;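 on nuclei count: percent of the per-plate median nuclei count of sample wells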); conditions: exon1htt(103Q)mCFP cell line, aggregate imaging, at 2 µM; inhibition of aggregation: stronger effect = higher value; nuclei count: measured here: cell count, toxicity
# [3] = endothelial E-selectin expression blockers – imaging, HUVEC, immunofluorescence, MLSMR starter and 10KST1 sets, primary screen (AID 487;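 active means visually confirmed hit in the image check and inhibition above 20%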;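 on inhibition: signal is fraction of cell area covered by stained E-selectin grains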;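 on nuclei count: 100% = median nuclei count of all wells on the same plate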); conditions: HUVEC TNFalpha-induced E-selectin immunofluorescence imaging, at 2 µM; inhibition: stronger effect = higher value; nuclei count: measured here: cell number, toxicity
# [4] = Primary imaging screen for DUSP6 inhibitors that restore phospho-Erk in transfected HeLa cells, chemical complementation (AID 609;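 active means compounds giving at least 50% inhibition in the cell-based MKP-3 phosphatase rescue imaging test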;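 on inhibition: phospho-Erk level distribution per well compared with pooled transfected vehicle control wells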); conditions: HeLa MKP-3 transfected, phospho-Erk imaging KS statistic, at 10 µM, cells stimulated with TPA for 15 min
# [5] = molecular target: Dual specificity protein phosphatase 6 (Homo sapiens) (UniProt Q16828); assay: as above; conditions: HeLa MKP-3 transfected, phospho-Erk imaging KS statistic; at 10 µM; stronger effect = higher value; cells stimulated with TPA for 15 min
# [6] = molecular target: Voltage-gated potassium channel subunit beta-2 (Rattus norvegicus) (UniProt P62483); assay: inhibitors of rat Kvbeta2 reductase activity – biochemical, NADPH fluorescence, primary screen (AID 622;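 active means fluorescence slope higher than the sample average by over 3 SD, cut at about -0.22 in these data, passing the limit was not always enough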;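 further: slope of raw intensity against log time taken from 70 to 1610 s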); conditions: recombinant KvBeta, 4-cyanobenzaldehyde reduction, at 10 µM, stronger effect = higher value
# [7] = molecular target: Voltage-gated potassium channel subunit beta-2 (Rattus norvegicus) (UniProt P62483); assay: enhancers of rat Kvbeta2 NADPH turnover – biochemical, NADPH fluorescence, primary screen (AID 623;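 active means NADPH fluorescence slope more negative than the mean of all samples by about 3 SD, 99.7% confidence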;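 further: fluorescence intensity change per second fitted from 20 to 320 s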); conditions: Recombinant KvBeta, NADPH fluorescence decrease slope, 10 min; at 10 µM; stronger effect = lower value
# [8] = molecular target: Alpha-2C adrenergic receptor (Homo sapiens) (UniProt P18825); assay: compounds altering alpha2C-coupled GIRK flux – cell-based, HEK293 alpha2C/GIRK1/2, thallium flux, primary screen (AID 624;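 active means fluorescence slope after compound addition differing from the mean of all screened samples at 99.7% confidence, in either direction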;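 further: slope of fluorescence ratio to pre-addition baseline per second over 15 to 24 s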); conditions: thallium flux BTC fluorescence, at 10 µM, actives lie on both sides
# [9] = inhibitors of larval lipid processing in zebrafish, primary screen, whole organism, PED6 fluorescence, gall bladder and intestine (AID 686;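 active means a full or partial loss of lipid-probe fluorescence in the fish gall bladder, intestine or both, judged by eye; inactive means no fluorescence loss, or compound toxic to the fish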;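 further: larvae 5 to 7 days old with five fish per well; signal comes from phospholipase A2 cleavage of quenched PED6 carried via bile; overnight exposure to compound and PED6 before scoring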); conditions: Zebrafish larvae PED6 lipid processing, fluorescence scoring; screened at 20 µM (by protocol)
# [10] = loss of swimming-algae plug formation – whole organism, Chlamydomonas reinhardtii, WT vs cilia-less mutant, absorbance, 96-well, primary screen (AID 463189); conditions: Chlamydomonas reinhardtii gravitaxis, OD600 absorbance, 2 days; at 10 µM; stronger effect = higher value;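 further: 0% = wild type cc124 cells in DMSO and 100% = ciliumless bld1 mutant cells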
# [11] = blockers of RIG-like receptor reporter activation – cell-based, Sendai virus stimulus, luciferase, 10K MLSCN set, TLR/RLR signaling modifier project, primary screen (AID 602276;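 active means inhibition at or above 50% at 10 µM; inactive means inhibition below 50%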;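 further: firefly luciferase from ISG56 promoter only with Renilla not read in this screen; 0% = Sendai virus plus DMSO and 100% = medium plus DMSO without virus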); conditions: HEK293 RL24 IRF3 luciferase reporter, at 10 µM, stronger effect = higher value
# [12] = TLR3 IRF3 reporter activation blockers – cell-based, poly I:C stimulus, luciferase, 10K MLSCN set, primary screen (AID 602277;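 active means inhibition of the reporter signal at or above 50%; inactive means inhibition below 50%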); conditions: HEK293-TLR3 RL24 IRF3 luciferase reporter, at 10 µM, stronger effect = higher value
# [13] = measured here: cell density z-score
# [14] = measured here: nuclear c-Myc green intensity z-score
# [15] = measured here: nuclear pErk red intensity z-score, stronger effect = higher value
# Alpha-2C adrenergic receptor (Homo sapiens), sequence (P18825 whole entry, looked up): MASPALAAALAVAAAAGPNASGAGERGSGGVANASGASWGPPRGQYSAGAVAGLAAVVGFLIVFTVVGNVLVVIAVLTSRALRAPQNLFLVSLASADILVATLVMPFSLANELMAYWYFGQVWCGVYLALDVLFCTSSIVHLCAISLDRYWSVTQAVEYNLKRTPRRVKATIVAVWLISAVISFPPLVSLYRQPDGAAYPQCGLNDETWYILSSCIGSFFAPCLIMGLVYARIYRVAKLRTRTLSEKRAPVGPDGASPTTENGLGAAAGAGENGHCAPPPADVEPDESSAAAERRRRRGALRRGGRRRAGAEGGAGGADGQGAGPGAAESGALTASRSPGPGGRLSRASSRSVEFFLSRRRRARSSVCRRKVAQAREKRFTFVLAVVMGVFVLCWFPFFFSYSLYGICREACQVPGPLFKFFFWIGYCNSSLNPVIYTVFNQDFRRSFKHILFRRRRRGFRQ
# Dual specificity protein phosphatase 6 (Homo sapiens), sequence (Q16828 whole entry, looked up): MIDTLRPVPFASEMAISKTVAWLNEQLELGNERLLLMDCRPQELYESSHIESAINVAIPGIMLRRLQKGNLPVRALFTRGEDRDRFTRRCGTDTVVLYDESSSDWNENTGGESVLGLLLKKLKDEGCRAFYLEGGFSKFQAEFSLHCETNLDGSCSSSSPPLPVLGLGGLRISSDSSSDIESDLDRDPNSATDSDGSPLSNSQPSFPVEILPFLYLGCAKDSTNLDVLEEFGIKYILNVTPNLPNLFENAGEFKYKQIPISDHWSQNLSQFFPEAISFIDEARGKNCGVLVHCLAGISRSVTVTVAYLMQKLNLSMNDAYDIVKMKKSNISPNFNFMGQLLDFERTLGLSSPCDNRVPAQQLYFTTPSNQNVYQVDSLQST
# Voltage-gated potassium channel subunit beta-2 (Rattus norvegicus), sequence (P62483 whole entry, looked up): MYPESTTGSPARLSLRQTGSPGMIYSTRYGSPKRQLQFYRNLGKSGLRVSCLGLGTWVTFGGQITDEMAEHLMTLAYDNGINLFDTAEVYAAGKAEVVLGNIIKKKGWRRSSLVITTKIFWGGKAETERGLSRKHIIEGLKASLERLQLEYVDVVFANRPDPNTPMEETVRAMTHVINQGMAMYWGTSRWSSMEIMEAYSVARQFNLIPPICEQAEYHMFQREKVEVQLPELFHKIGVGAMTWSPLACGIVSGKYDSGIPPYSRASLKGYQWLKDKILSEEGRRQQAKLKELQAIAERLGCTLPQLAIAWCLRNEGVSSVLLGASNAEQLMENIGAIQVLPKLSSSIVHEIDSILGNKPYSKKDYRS
Compound,cell count [1],inhibition [1],inhibition of aggregation [2],nuclei count [2],inhibition [3],nuclei count [3],"z-score [4, 13]","z-score [4, 14]","z-score [4, 15]",inhibition [5],fluorescence slope [6],NADPH fluorescence slope [7],slope [8],outcome [9],inhibition [10],inhibition [11],inhibition [12]
CC1CCc2cc(F)cc3c(O)c(C(=O)Nc4cnccn4)c(=O)n1c23 (stereo not given),457,-7.7% (inactive),3.8% (inactive),99.3%,-40.6% (inactive),99.4%,0.762,0.74,0.103,17.5% (inactive),-0.351 (inactive),2e-05 (inactive),0.0057 (inactive),inactive,-9.12% (inactive),13.2% (inactive),21.7% (inactive)
CC1(C)Cc2c(sc3c2C2=NCCN2C=N3)CO1,624,-7% (inactive),4.2% (inactive),124%,-54.1% (inactive),139%,-0.0476,0.11,-0.119,-2.69% (inactive),-0.328 (inactive),-8.5e-06 (inactive),0.00463 (inactive),inactive,63.1% (active),-17.5% (inactive),-3.31% (inactive)
CN(C)c1nc(OCCOC(=O)Nc2ccc(Cl)cc2Cl)nc(N(C)C)n1,397,-14.7% (inactive),-0.2% (inactive),56.4%,-100% (inactive),122%,0.138,0.513,-0.605,-5.26% (inactive),-0.48 (inactive),-8.2e-05 (inactive),0.00682 (inactive),inactive,-0.1% (inactive),11.3% (inactive),0.088% (inactive)
CC1CCc2cc(F)cc3c(O)c(C(=O)NCC4CCCO4)c(=O)n1c23 (stereo not given),553,2.6% (inactive),1.2% (inactive),83.8%,-28.6% (inactive),134%,-0.0424,-0.796,-0.351,-8.76% (inactive),-0.395 (inactive),1.7e-06 (inactive),0.0054 (inactive),inactive,11.8% (inactive),4.8% (inactive),8.44% (inactive)
Cc1nc2ccccn2c(=O)c1CCN1CCC(C(=O)c2ccc(F)cc2)CC1,712,2.4% (inactive),-22.1% (inactive),103%,-63.6% (inactive),126%,2.25,1.22,-0.61,19% (inactive),-0.464 (inactive),1.2e-06 (inactive),0.00457 (inactive),inactive,0.607% (inactive) and -12.6% (inactive),19.4% (inactive),35.8% (inactive)
CN(C)c1ccc(C=NCC2(O)CCOC(C)(C)C2)cc1 (stereo not given),470,-13.2% (inactive),-13.7% (inactive),108%,-145% (inactive),144%,-1.86,-0.94,0.52,17.5% (inactive),-0.423 (inactive),-0.000132 (inactive),0.00493 (inactive),inactive,7.69% (inactive),13% (inactive),13.9% (inactive)
CCCCNc1cc(C(=O)O)cc(S(N)(=O)=O)c1Oc1ccccc1,603,-16.6% (inactive),-13.4% (inactive),110%,-136% (inactive),140%,0.424,0.482,-0.678,15.3% (inactive),-0.47 (inactive),-6.3e-05 (inactive),0.00446 (inactive),inactive,7.78% (inactive) and -7.14% (inactive),13.2% (inactive),38.2% (inactive)
N#Cc1nc(-c2cccs2)oc1NCCc1ccccc1,421,-5.5% (inactive),2.8% (inactive),101%,-33.7% (inactive),109%,-0.62,-0.621,-1.02,-6.48% (inactive),-0.332 (inactive),1.7e-05 (inactive),0.00708 (inactive),inactive,11.6% (inactive),-37.1% (inactive),-77.6% (inactive)
COc1cccc(N2CCN(c3ncnc4c3[nH]c3ccc(F)cc34)CC2C)c1 (stereo not given),342,-7% (inactive),10.9% (inactive),92.8%,11.4% (inactive),127%,0.762,0.103,-1.52,-3.5% (inactive),-0.393 (inactive),-9.3e-05 (inactive),0.00384 (inactive),inactive,25.3% (inactive),2.95% (inactive),98.8% (active)
CC(=O)OCC(=O)[C@H]1CC[C@H]2[C@@H]3CCC4=CC(=O)CC[C@]4(C)[C@H]3CC[C@]12C,599,-7.8% (inactive),-27.4% (inactive),83.1%,-142% (inactive),132%,-1.17,0.0337,1.04,11.3% (inactive),-0.472 (inactive),-1.7e-05 (inactive),0.00411 (inactive),inactive,6.25% (inactive),-2.65% (inactive),25.6% (inactive)
CC(=Nc1ccc(C)c(C)c1)C1=C(O)CCC1=O,616,-14.9% (inactive),30.6% (inactive),87.4%,-30.7% (inactive),143%,0.598,-0.724,0.505,4.72% (inactive),-0.423 (inactive),-4.1e-05 (inactive),0.00609 (inactive),inactive,2.51% (inactive),-16.6% (inactive),-35.9% (inactive)
Nc1nc2ccc(OC(F)(F)F)cc2s1,540,-0.5% (inactive),-1.7% (inactive),86.1%,-27.8% (inactive),107%,2.05,-1.62,-0.877,36.7% (inactive),-0.427 (inactive),2.4e-05 (inactive),0.00474 (inactive),inactive,4.87% (inactive) and -11.8% (inactive),-14.6% (inactive),-58.1% (inactive)
CCC(=O)Oc1ccc(/C(CC)=C(\CC)c2ccc(OC(=O)CC)cc2)cc1,550,-4.1% (inactive),3.5% (inactive),97.5%,-13.5% (inactive),127%,-0.723,0.714,1.03,3.45% (inactive),-0.443 (inactive),-5.7e-05 (inactive),0.00761 (inactive),inactive,9.5% (inactive),11.1% (inactive),42.9% (inactive)
Cc1ccc(-n2nc3cc(Cl)c(NC(=O)c4ccco4)cc3n2)cc1,566,-2.6% (inactive),-7.2% (inactive),112%,-52% (inactive),137%,-0.552,1.17,-0.609,-0.674% (inactive),-0.459 (inactive),-5.2e-05 (inactive),0.00706 (inactive),inactive,6.11% (inactive),-16.5% (inactive),-49.9% (inactive)
CNC[C@H](O)c1cccc(O)c1,561,0.6% (inactive),1.2% (inactive),89.3%,-73.1% (inactive),117%,0.304,0.128,-0.803,14.6% (inactive),-0.468 (inactive),-5e-05 (inactive),0.00773 (inactive),inactive,-10.5% (inactive) and 0.836% (inactive),11.5% (inactive),41.6% (inactive)
CCC(C)n1ncn(-c2ccc(N3CCN(c4ccc(OCC5COC(Cn6cncn6)(c6ccc(Cl)cc6Cl)O5)cc4)CC3)cc2)c1=O (stereo not given),587,3.2% (inactive),-63.7% (inactive),140%,-162% (inactive),121%,0.653,-0.579,-0.684,1.38% (inactive),-0.456 (inactive),-5.2e-05 (inactive),0.00423 (inactive),inactive,5.29% (inactive),33.8% (inactive),4.61% (inactive)
Cn1c(=O)c2c3c(sc2n2c(SCC(=O)c4ccc(Cl)cc4)nnc12)COC(C)(C)C3,673,-9.1% (inactive),-12.3% (inactive),105%,2.7% (inactive),143%,-0.121,0.129,-1.03,-3.98% (inactive),-0.53 (inactive),-1.3e-05 (inactive),0.00419 (inactive),inactive,0.223% (inactive),6.06% (inactive),10.6% (inactive)
CCCCc1c(O)nc(SCCN(C)C)n(-c2ccccc2)c1=O,326,-8.8% (inactive),2.2% (inactive),94.9%,-40.2% (inactive),96.4%,-1.09,2.21,0.182,12.3% (inactive),-0.438 (inactive),-0.000152 (inactive),0.00653 (inactive),inactive,-12.4% (inactive),7.92% (inactive),1.23% (inactive)
Nc1ccc2[nH]ncc2c1,684,7.9% (inactive),-14.5% (inactive),106%,-64.7% (inactive),141%,0.816,1.08,-0.122,27.9% (inactive),-0.496 (inactive),-6.9e-05 (inactive),0.00441 (inactive),inactive,-11% (inactive),11.4% (inactive),31.1% (inactive)
COc1ccc(/C=C/C(=O)Nc2ccccc2C(=O)O)cc1OC,476,-4.9% (inactive),-20.4% (inactive),103%,-112% (inactive),128%,0.437,-0.319,-0.448,15.3% (inactive),-0.492 (inactive),-8.1e-05 (inactive),0.0062 (inactive),inactive,3.58% (inactive) and -6.51% (inactive),16.4% (inactive),23.3% (inactive)
